According to PubChem BioAssay (EPA / NIEHS):
More than one record can exist for a structure, and the calls need not agree. Activity calls are given as the source filed them. Rule for the calls: active = hit-call score of the fitted dose curve at least 0.9, where 1 is the maximum; inactive = score below 0.9.

Target: Aryl hydrocarbon receptor (Homo sapiens) (UniProt P35869)
Assay: ATG_Ahr_CIS: Attagene CIS-FACTORIAL HepG2 Assay for human Aryl Hydrocarbon Receptor (Ahr) (AID 2282930)
Conditions: HepG2 AhR cis-factorial reporter transcription; actives raise or lower the signal
Method: ATG_CIS is a cell-based, multiplexed-readout assay that uses HepG2, a human liver cell line, with measurements taken at 24 hours after chemical dosing in a 24-well plate.ATG_Ahr_CIS is one of 52 assay component(s) measured or calculated from the ATG_CIS assay. It is designed to make measurements of mRNA induction, a form of inducible reporter, as detected with fluorescence intensity signals by Reverse transcription polymerase chain reaction (RT-PCR) and Capillary electrophoresis technology.Data from the assay component ATG_Ahr_CIS was analyzed into 1 assay endpoint. This assay endpoint, ATG_Ahr_CIS, was analyzed with bidirectional fitting relative to DMSO as the negative control and baseline of activity. Using a type of inducible reporter, measures of mRNA for gain or loss-of-signal activity can be used to understand the reporter gene at the transcription factor-level as they relate to the gene AHR. Furthermore, this assay endpoint can be referred to as a primary readout, because this assay has produced multiple assay endpoints where this one serves a reporter gene function. To generalize the intended target to other relatable targets, this assay endpoint is annotated to the dna binding intended target family, where the subfamily is basic helix-loop-helix protein.
Human liver HepG2 cells are transiently transfected with multiple reporter transcription units (MRTUs) in 6-well plates using FuGene 6 reagent (Roche; 3 ml FuGene/1 mg DNA). The MRTU constructs are regulated by a cis-regulating element (promoter). […] A major difference between the CIS and TRANS system is that in CIS activities of endogenous TFs are measured, whereas the TRANS assay evaluates changes in activities of exogenous, chimeric NR-Gal4 proteins. […] At the end of 24 hour incubation, total RNA was isolated using TriZol reagent (Invitrogen). The isolated RNA is then reverse-transcribed using oligo(dT) primer and Mo-MLV reverse transcriptase (Invitrogen) with DNAse I (Ambion) treatment for 30 min. The one-tenth of the produced cDNA was amplified by PCR using Taq DNA polymerase (Invitrogen) and two reporter sequence-specific primers. The PCR products were fluorescently labeled by primer extension with 6-arboxyfluorescein (6-FAM) 5'-labeled reporter sequence-specific primer (2 min at 95 C, 20 s at 68 C and 10 min at 72 C) and these products were digested with 5U of HpaI (New England Biolabs) for 2h at 37 C. […] The raw capillary electrophoresis data was processed using Attagraph software (Attagene).

Chain of Aryl hydrocarbon receptor (Homo sapiens) (P35869 whole entry, looked up): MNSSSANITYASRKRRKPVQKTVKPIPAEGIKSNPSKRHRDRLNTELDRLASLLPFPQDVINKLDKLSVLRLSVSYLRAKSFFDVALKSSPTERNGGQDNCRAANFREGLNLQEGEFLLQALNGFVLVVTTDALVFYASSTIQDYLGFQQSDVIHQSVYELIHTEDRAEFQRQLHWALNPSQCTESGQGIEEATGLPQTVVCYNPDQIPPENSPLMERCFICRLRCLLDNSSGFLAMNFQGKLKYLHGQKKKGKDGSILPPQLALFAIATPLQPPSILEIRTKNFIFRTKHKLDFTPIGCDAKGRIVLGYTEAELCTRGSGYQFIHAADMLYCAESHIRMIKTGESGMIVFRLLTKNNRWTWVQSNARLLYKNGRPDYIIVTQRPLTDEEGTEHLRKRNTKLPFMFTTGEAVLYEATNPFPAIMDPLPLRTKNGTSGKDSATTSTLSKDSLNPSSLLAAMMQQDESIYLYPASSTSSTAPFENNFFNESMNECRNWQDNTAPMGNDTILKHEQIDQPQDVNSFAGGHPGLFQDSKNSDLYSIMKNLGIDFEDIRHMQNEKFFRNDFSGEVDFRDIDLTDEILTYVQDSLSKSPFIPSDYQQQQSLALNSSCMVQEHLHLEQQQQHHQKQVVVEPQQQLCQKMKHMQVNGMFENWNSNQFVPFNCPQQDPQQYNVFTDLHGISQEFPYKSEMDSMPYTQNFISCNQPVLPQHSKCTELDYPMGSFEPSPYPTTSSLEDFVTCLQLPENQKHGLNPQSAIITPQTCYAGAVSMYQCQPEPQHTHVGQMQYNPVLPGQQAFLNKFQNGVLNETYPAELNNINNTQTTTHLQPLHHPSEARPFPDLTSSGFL

outcome, inactive:
CCCC=O
CCCCCCCCCCCCCC[n+]1ccccc1
COc1ccc(C#N)cc1
CCCCCCC(C)(C)C(=O)O
O=C(C=C(O)C(F)(F)F)C(F)(F)F
CCOC(OCC)C(=O)c1ccccc1
CC1CCC(C(=O)O)CC1 (stereo not given)
CC(C)C=O
O=C1OC(=O)c2cc(-c3ccc4c(c3)C(=O)OC4=O)ccc21
O=P(O)(O)CCC(F)(F)C(F)(F)C(F)(F)C(F)(F)C(F)(F)C(F)(F)C(F)(F)C(F)(F)F
O=C(O)CCC(F)(F)C(F)(F)C(F)(F)C(F)(F)C(F)(F)F
O=P(O)(O)CCC(F)(F)C(F)(F)C(F)(F)C(F)(F)C(F)(F)C(F)(F)F
CC(=O)Nc1ccc(O)cc1
Oc1ccc(Cc2ccccc2O)cc1
CCc1cccc(CC)c1NC(=O)C(=O)O
O=C1OC(=O)C(F)(F)C1(F)F
FCOC(C(F)(F)F)C(F)(F)F
CC(O)COc1ccccc1 (stereo not given)
NC(=NCCCCCCN=C(N)/N=C(\N)Nc1ccc(Cl)cc1)/N=C(\N)Nc1ccc(Cl)cc1
CCOC(=O)c1nc(C(Cl)(Cl)Cl)n(-c2ccc(Cl)cc2Cl)n1
CCCCCC(C)OC(=O)COc1ccc(Cl)c2cccnc12 (stereo not given)
CCCCC(CC)C(=O)OCCOCCOCCOCCOC(=O)C(CC)CCCC (stereo not given)
CCCCCCCCCCCCCCCC(=O)OC
Nc1cc(Cl)c(-c2cc(Cl)c(N)cc2Cl)cc1Cl
CCO[Si](CCC1CCC2OC2C1)(OCC)OCC (stereo not given)
CC(C)(C)c1ccc(CCC=O)cc1
CCC(=O)O
O=C(NCc1ncc(C(F)(F)F)cc1Cl)c1c(Cl)cccc1Cl
Cc1ccc(C)c(S(=O)(=O)O)c1
CCOC(=O)CN[C@@H](C(=O)N1CC[C@H]1C(=O)NCc1ccc(/C(N)=N/O)cc1)C1CCCCC1
O=C(O)CCC(F)(F)C(F)(F)C(F)(F)C(F)(F)C(F)(F)C(F)(F)F

AC50, active:
Cc1ccc(N=Nc2c(O)ccc3ccccc23)c(C)c1 0.36 µM
C=CC(=O)OCCN(CC)CC 65.6 µM
Clc1ccc2c(Cl)ccnc2c1 19.8 µM
CC1COCc2cc3c(cc21)C(C)(C)C(C)C3(C)C (stereo not given) 91.3 µM
CCCCCc1ccc(O)cc1 15 µM
CC(O)COc1ccccc1 (stereo not given) 6.06 µM
NC(=NCCCCCCN=C(N)/N=C(\N)Nc1ccc(Cl)cc1)/N=C(\N)Nc1ccc(Cl)cc1 21.9 µM
CCc1ccccc1O 10.3 µM
COc1ccccc1NC(=O)c1cc2ccccc2cc1O 0.0553 µM
